PubChem BioAssay (NCATS)
“And” between values parts separate entries of the source, which are not always exact repeats. Equal values may be shown once. A number with no mark means an inactive call. Inconclusive results are not listed. The source made the active and inactive calls. Unless noted, calls follow the shape of the dose curve; as a rule, active = well fitted curve in the direction sought with a large enough effect; inconclusive = small, poorly fitted or top-dose-only effect, or another doubt; inactive = no such curve, though single readings can be large; an effect the other way counts as inactive or inconclusive.

Assays:
[1] = Validation screen for inhibitors of Lassa infection (AID 463096; calls by dose curve; also: % is scaled to controls: 0 for no effect and ±100 for the full control effect)
[2] = Quantitative high throughput screen for delayed death inhibitors of the malarial parasite plastid, 96 hour incubation (AID 488745); also: nearly all actives have a fitted effect of over 70% in size; also: potency is read from the fitted curve at half-maximal effect
In short: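 Two-generation (96 h) exposure of luciferase-reporter P. falciparum in erythrocytes, 2% hematocrit, 0.1% parasitemia final, 37 C, 5% CO2, RPMI 1640 with 0.5% Albumax. Growth inhibition scored by reduced luminescence.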

[3] = molecular target: Transient receptor potential cation channel subfamily V member 1 (Homo sapiens) (UniProt Q8NER1); assay: HTS Assay for Compounds that Act as Enhancers of the Vanilloid Receptor 1 (AID 488979); also: 0% is about no effect
In short: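 TRPV1-expressing cells loaded with Fluo-8 calcium dye; compounds added and calcium influx read kinetically for 3 min (agonist phase), then capsaicin at EC20 added and read 2 min more for enhancement. Fluorescence ex 480/em 520 nm.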

[4] = molecular target: Thyrotropin-releasing hormone receptor (Homo sapiens) (UniProt P34981); assay: qHTS for Small Molecule Agonists and Allosteric Enhancers of Human TRH Receptor: Validation Screen for Agonists (AID 493127;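 active = calcium activation more than 3 SD above the typical response in the agonist read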;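 also: intracellular calcium rise by fluo-8 fluorescence before TRH EC20 addition; 0% is about no effect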); settings: TRH receptor agonist cell assay; at 2 µM; stronger effect = higher value
In short: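 Kinetic fluorescence assay of agonist-induced calcium release: overnight-plated TRHR cells, room-temperature fluo-8 loading, baseline then compound addition with per-second reads.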

[5] = molecular target: Galactokinase (Homo sapiens) (UniProt P51570); assay: qHTS Validation Assay for Inhibitors of Human Galactokinase (GALK) (AID 493189); also: 0% is about no effect
In short: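 GALK (5 nM) with 35 uM ATP and 100 uM galactose in HEPES pH 8.0 with MgCl2, NaCl, DTT and BSA. Reaction ran 1 h at room temperature. Residual ATP read by Kinase-Glo Plus luminescence.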

[6] = qHTS for differential inhibitors of proliferation of Plasmodium falciparum line D10 (AID 1877);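 also: parasites grown with compound for 72 h before DNA staining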; also: potency is read from the fitted curve at half-maximal effect
[7] = molecular target: Rap guanine nucleotide exchange factor 3 (Homo sapiens) (UniProt O95398); assay: Confirmatory qHTS for agonist of cAMP-regulated guanine nucleotide exchange factor 3 (EPAC1) (AID 1645881); also: nearly all actives have a fitted effect of over 75% in size; also: potency is read from the fitted curve at half-maximal effect;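 as to activation: EPAC1 catalysed release of BODIPY-GDP from Rap1B seen as fluorescence loss; 100% = effect of cAMP agonist control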
[8] = Cell Viability - SK-N-SH (AID 435; calls by dose curve;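 also: potency is read from the fitted curve at half-maximal effect; compound exposure lasted 40 h at 37 °C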); settings: SK-N-SH neuroblastoma cell viability qHTS
In short: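 SK-N-SH neuroblastoma cells (1500/well) treated 40 h at 37 °C in complete medium; viability read as cellular ATP by CellTiter-Glo luminescence. Normalized to DMSO and 100 uM tamoxifen; AC50 from Hill fits of qHTS concentration-response.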

[9] = Cell Viability - N2a (AID 540); settings: N2a mouse neuroblastoma cell viability; at 92.2 µM (top of the series);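 also: cells exposed to compound for 40 h at 37 °C; plate controls were DMSO alone for no effect and tamoxifen control for full effect; nearly all actives have a fitted effect of over 45% in size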
In short: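 In this qHTS cytotoxicity screen, ATP-dependent luciferase luminescence reports viable N2a cells after a 40 hr compound exposure in complete culture medium. Potencies are AC50 values from standard Hill equation fits.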

[10] = Cell Viability - LYMP1-003 - Assay at 40 hr (AID 964); also: nearly all actives have a fitted effect of over 60% in size; also: potency is read from the fitted curve at half-maximal effect
In short: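 Acute toxicity is scored as a concentration-dependent loss of intracellular ATP in LYMP1-003 cells (2500/well, complete medium) after 40 hr at 37 C, measured by CellTiter-Glo luminescence; AC50 values derive from standard Hill modelling.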

[11] = Cell Viability - LYMP2-012 (AID 982);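 also: cellular ATP by luciferase luminescence where a drop means cytotoxicity; cells exposed to compound for one day before reading; 0% = DMSO only and full loss = 92 µM tetraoctylammonium bromide; nearly all actives have a fitted effect of over 55% in size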
[12] = Cell Viability - LYMP2-014 (AID 983);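 also: cells exposed to compound for 24 h at 37 °C; plate controls were DMSO only for no effect and 92 µM tetraoctylammonium bromide for full effect; nearly all actives have a fitted effect of over 50% in size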
In short: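 Quantitative HTS in lymphoblastoid cells: 24 hr compound exposure, then CellTiter-Glo ATP luminescence. Positive control was tetraoctylammonium bromide, 6.4pM to 92 uM.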

[13] = Cell Viability - LYMP2-026 (AID 989);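 also: cells exposed to compound for 24 h at 37 °C; nearly all actives have a fitted effect of over 50% in size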; also: potency is read from the fitted curve at half-maximal effect
In short: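 Acute toxicity screen in complete culture medium, with 24 hr compound exposure at 37 C. Viability read as cellular ATP via luciferase reaction, with tetraoctylammonium bromide (6.4pM to 92 uM) as positive control.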

[14] = molecular target: Glucocorticoid receptor (Homo sapiens) (UniProt P04150); assay: qHTS assay for small molecule agonists of glucocorticoid receptor signaling (AID 588532; active = well fitted curve in the direction sought with a large enough effect in the signal ratio, with a control signal flat; the % refers to the signal ratio;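 also: 100% = dexamethasone at 0.1 µM and 0% = DMSO only wells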); settings: HeLa MMTV-bla, beta-lactamase ratio, agonist, 18 h; stronger effect = higher value; percent of dexamethasone control, DMSO zero
In short: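 MMTV-bla HeLa, beta-lactamase reporter; medium with 1% charcoal/dextran-stripped FBS; cpds up to 92 uM, 18 h, 37 C; CCF4 readout 460/530 nm; Hill fit → EC50, efficacy vs 0.1 uM dexamethasone = 100%.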

[15] = molecular target: Thyroid hormone receptor beta (Homo sapiens) (UniProt P10828); assay: qHTS assay for small molecule antagonists of thyroid hormone receptor beta signaling (AID 588547; active = well fitted inhibition curve with a large enough effect in the signal ratio, with a control signal flat, not every such curve was filed as active; the % refers to the signal ratio;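 also: cells stimulated with 0.4 nM T3 agonist during compound exposure; % is scaled to controls: 0 for no effect and ±100 for the full control effect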); settings: TR-UAS-bla HEK293, beta-lactamase ratio, antagonist mode, 18 h
In short: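 TR-UAS-bla GripTite HEK293 cells in 2% charcoal/dextran FBS medium were preincubated 4 h at 37 C, given compound (0.59 nM to 92 uM) plus 0.4 nM T3 (final) for 18 h, then CCF4 for 2 h at RT; Hill fit gave IC50.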

[16] = qHTS assay to identify small molecules that stimulate interleukin-8 (IL-8) secretion (AID 651758; active = well fitted activation curve with a large enough effect in the signal ratio; the % refers to the signal ratio; also: potency is read from the fitted curve at half-maximal effect; as to activation: 0% is about no effect)
In short: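 Quantitative HTS in THP-1 monocytic cells at 2000 cells per well, with 16 hrs compound incubation at 37 C. IL-8 in the medium was then quantified by HTRF immunoassay, read after 1-3 hrs at room temperature.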

[17] = molecular target: Peroxisome proliferator-activated receptor alpha (Homo sapiens) (UniProt Q07869); assay: qHTS assay for small molecule agonists of the peroxisome proliferator-activated receptor alpha (PPARalpha) signaling pathway (AID 651778); settings: PathHunter PPARalpha complementation, chemiluminescence, 6 h; stronger effect = higher value; also: % of control where 0% means no effect
In short: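 Cells plated at 2,000/well and held overnight at 37 C, 5% CO2, then compound added by pin tool for 6 hr; after PathHunter detection reagent and 60 min at room temperature, chemiluminescence from enzyme complementation was read.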

[18] = qHTS profiling for inhibitors of Plasmodium falciparum proliferation (AID 504749);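 also: 0% = DMSO vehicle and full inhibition = artemisinin control; nearly all actives have a fitted effect of over 60% in size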; settings: P. falciparum in erythrocytes, SYBR Green DNA, 72 h
In short: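 Fluorescence of SYBR Green-bound parasite DNA, read at 485/535 nm, served as the growth measure. Infected erythrocytes were cultured with compound 72 h; artemisinin (0.29 uM) and DMSO wells defined the normalization range.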

[19] = Cell Viability - LYMP2-009 (AID 968);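 also: cells exposed to compound for 24 h at 37 °C; 0% = DMSO alone and the full-kill end = tetraoctylammonium bromide at 92 µM; nearly all actives have a fitted effect of over 55% in size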
[20] = molecular target: Nuclear receptor subfamily 1 group I member 2 (Rattus norvegicus) (UniProt Q9R1A7); assay: qHTS assay for small molecule activators of the rat pregnane X receptor (rPXR) signaling pathway (AID 651751; call rule not given here; also: 0% is about no effect); settings: rPXR reporter cells, luciferase (One-Glo), 24 h
[21] = at 28.7 µM (top of the series), parasite line A
[22] = at 28.7 µM (top of the series), parasite line B

Chain of Glucocorticoid receptor (Homo sapiens) (P04150 whole entry, looked up): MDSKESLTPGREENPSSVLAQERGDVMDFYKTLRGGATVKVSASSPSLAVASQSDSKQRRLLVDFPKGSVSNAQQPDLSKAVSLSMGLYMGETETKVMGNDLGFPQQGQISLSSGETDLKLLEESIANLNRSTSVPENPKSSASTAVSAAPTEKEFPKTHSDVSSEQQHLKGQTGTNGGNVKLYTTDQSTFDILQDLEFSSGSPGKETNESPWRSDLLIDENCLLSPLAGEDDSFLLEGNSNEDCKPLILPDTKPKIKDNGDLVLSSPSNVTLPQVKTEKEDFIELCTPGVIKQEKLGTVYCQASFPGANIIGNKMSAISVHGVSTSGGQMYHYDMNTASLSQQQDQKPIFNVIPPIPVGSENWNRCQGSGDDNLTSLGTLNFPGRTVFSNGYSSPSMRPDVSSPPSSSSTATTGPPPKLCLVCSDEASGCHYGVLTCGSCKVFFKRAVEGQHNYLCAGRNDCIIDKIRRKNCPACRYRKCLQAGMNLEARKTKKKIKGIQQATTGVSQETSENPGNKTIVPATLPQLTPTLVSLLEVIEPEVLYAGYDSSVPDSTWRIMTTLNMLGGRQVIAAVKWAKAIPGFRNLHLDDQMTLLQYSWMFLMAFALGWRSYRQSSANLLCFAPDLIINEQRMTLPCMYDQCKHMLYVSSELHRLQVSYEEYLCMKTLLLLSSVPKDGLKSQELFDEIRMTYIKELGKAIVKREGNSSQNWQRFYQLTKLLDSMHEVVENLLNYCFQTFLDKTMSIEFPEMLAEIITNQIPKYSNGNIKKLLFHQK
Chain of Transient receptor potential cation channel subfamily V member 1 (Homo sapiens) (Q8NER1 whole entry, looked up): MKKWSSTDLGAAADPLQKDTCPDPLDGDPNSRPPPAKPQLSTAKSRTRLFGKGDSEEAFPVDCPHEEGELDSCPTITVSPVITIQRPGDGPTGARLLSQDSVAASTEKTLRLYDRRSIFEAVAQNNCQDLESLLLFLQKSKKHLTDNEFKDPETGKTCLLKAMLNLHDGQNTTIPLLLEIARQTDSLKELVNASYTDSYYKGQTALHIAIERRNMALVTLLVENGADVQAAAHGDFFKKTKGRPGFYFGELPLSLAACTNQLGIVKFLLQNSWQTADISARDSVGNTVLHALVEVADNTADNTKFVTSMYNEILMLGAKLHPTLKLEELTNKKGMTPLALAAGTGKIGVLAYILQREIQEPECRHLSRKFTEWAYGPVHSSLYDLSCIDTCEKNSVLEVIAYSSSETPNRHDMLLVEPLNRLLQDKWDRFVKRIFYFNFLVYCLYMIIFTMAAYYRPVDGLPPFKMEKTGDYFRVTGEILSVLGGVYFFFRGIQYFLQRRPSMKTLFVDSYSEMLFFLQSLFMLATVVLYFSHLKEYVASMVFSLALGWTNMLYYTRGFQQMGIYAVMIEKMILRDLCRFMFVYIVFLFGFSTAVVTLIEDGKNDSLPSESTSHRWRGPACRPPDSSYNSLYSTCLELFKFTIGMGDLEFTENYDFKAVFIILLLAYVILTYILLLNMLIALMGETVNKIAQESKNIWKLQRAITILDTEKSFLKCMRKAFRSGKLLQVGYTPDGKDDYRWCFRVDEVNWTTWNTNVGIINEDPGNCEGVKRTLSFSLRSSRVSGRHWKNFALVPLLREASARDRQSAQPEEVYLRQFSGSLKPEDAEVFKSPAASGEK
Chain of Rap guanine nucleotide exchange factor 3 (Homo sapiens) (O95398 whole entry, looked up): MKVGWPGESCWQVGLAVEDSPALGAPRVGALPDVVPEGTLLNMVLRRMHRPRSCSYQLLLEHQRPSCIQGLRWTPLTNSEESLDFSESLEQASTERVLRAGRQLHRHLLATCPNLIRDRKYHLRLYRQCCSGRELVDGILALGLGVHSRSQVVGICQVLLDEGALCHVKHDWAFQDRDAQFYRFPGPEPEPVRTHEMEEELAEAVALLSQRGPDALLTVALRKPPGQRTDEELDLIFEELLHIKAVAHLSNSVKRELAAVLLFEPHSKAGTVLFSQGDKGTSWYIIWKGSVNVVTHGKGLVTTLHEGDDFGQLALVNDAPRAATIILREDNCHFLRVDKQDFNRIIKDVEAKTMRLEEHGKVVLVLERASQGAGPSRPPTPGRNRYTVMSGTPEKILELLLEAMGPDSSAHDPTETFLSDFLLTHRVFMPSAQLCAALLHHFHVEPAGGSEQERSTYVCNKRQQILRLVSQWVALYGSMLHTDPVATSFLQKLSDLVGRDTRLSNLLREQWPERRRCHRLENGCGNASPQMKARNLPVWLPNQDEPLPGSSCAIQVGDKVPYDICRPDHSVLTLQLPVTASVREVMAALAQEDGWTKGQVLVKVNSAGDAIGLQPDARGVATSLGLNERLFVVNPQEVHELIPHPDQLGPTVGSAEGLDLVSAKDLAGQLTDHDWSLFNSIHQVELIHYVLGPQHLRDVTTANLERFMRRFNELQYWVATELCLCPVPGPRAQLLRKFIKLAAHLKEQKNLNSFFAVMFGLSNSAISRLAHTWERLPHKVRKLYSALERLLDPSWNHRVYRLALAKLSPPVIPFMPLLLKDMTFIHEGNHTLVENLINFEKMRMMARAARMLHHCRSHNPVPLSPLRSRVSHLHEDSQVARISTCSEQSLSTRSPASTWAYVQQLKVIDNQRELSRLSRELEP
Chain of Peroxisome proliferator-activated receptor alpha (Homo sapiens) (Q07869 whole entry, looked up): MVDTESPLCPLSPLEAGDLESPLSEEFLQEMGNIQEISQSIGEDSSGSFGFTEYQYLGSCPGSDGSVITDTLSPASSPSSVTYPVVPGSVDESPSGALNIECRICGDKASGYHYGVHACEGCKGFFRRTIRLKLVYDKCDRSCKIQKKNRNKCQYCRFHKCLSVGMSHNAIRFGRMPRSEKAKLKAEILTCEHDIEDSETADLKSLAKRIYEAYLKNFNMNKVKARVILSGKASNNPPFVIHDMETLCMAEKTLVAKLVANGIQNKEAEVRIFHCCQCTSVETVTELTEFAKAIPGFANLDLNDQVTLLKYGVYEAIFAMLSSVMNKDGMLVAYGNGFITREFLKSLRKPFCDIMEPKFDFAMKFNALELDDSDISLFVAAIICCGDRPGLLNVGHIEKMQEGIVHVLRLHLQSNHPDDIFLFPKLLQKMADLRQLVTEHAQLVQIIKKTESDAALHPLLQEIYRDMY
Chain of Galactokinase (Homo sapiens) (P51570 whole entry, looked up): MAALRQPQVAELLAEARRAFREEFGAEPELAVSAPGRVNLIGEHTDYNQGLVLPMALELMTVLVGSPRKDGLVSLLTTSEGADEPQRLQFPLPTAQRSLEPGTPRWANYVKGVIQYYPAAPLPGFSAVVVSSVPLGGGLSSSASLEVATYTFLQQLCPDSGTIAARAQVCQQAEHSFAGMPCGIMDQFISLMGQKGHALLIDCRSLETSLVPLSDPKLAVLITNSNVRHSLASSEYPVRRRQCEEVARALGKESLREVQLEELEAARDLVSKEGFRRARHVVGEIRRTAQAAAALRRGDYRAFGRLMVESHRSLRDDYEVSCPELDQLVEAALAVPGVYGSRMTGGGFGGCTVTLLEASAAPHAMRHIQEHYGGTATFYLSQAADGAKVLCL
Chain of Thyroid hormone receptor beta (Homo sapiens) (P10828 whole entry, looked up): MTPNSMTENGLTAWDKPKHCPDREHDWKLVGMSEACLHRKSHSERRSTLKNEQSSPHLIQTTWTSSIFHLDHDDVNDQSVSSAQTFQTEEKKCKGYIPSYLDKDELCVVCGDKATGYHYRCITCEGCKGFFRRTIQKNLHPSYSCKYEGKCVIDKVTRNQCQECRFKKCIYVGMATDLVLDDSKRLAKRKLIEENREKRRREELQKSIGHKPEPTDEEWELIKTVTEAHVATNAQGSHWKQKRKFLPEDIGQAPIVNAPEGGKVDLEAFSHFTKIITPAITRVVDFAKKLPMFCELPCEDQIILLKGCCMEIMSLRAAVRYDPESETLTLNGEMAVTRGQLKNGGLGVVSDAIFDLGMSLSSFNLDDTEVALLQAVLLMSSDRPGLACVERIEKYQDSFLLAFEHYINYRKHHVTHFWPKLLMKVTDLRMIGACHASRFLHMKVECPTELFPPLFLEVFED
Chain of Nuclear receptor subfamily 1 group I member 2 (Rattus norvegicus) (Q9R1A7 whole entry, looked up): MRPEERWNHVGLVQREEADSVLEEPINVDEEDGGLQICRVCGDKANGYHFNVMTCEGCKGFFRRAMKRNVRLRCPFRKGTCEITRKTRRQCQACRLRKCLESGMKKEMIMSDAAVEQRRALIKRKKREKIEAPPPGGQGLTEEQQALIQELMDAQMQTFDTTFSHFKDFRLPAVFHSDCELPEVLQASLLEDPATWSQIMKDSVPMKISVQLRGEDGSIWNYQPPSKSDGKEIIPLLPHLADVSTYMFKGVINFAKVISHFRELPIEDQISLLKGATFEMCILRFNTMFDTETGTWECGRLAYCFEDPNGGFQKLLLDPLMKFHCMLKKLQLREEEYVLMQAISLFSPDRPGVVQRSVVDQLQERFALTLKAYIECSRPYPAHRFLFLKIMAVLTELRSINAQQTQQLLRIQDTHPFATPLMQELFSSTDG
Chain of Thyrotropin-releasing hormone receptor (Homo sapiens) (P34981 whole entry, looked up): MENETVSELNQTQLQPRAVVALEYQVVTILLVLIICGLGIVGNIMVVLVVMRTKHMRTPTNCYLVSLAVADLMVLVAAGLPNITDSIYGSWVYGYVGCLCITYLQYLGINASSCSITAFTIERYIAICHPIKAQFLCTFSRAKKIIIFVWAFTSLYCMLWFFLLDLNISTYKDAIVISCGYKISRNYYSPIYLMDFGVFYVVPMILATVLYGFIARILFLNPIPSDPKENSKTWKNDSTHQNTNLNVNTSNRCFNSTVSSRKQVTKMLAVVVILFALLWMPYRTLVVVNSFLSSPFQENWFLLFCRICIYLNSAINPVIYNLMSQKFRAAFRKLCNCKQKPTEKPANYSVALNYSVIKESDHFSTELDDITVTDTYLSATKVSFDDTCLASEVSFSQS

With CCc1c(C(=O)OC)ncc2[nH]c3cc(OC)c(OC)cc3c12 the Potency [1] was “inactive”, the Potency [2] was “inactive” and the outcome [3] was “inactive”. For the same compound, the activation [4] was 0.312% and the outcome [5] was “inactive”.

For CCCN1CCc2cc(O)cc3c2C1Cc1ccc(O)c(O)c1-3 (centres undefined), the Potency [6] was 3.98 µM (active), the Potency [1] was “inactive” and the Potency [2] was 3.29 µM (active). For the same compound, the outcome [3] was “inactive”, the activation [4] was 0.375% and the outcome [5] was “inactive”.

In the case of O=C1c2ccccc2-c2cccc3cccc1c23, the Potency [7] is reported as “inactive”.

In the case of CC1=NCCc2c1[nH]c1cc(O)ccc21, the Potency [7] is reported as 63 µM (active) and 28.1 µM (active) and 48.4 µM (active).

For COc1cc2c(cc1-c1cc3cc4ccoc4cc3oc1=O)OCO2, the Potency [7] was “inactive”.

In the case of CCCN1CCc2cccc3c2C1Cc1ccc(O)c(O)c1-3 (centres undefined), the Potency [6] is reported as 2.51 µM (active), the Potency [1] is reported as “inactive” and the Potency [2] is reported as 2.94 µM (active). The outcome [3] was “inactive”, the activation [4] was 1.44% and the outcome [5] was “inactive”.

With CNC(=O)O/N=C/C(C)(C)SC the Potency [8] was greater than 92 µM, the activity change, negative = cytotoxicity [9] was -2.66% and the Potency [10] was “inactive”. The Potency [11] was “inactive”, the Potency [12] was “inactive” and the Potency [13] was “inactive”. The activation [14] was -4.75% and -0.357% and -10.4%, the activity change % (negative = inhibition) [15] was -3.92% and 16.1% and 0.362% and the Potency [16] was “inactive”. The max response [17] was 4.62% and -1.35% and -3.37%.

With CC(=O)OC1CC2C(C)(C)C(=O)C=C[C@]2(C)C2CC[C@]3(C)C(=CC(=O)OC3c3ccoc3)[C@]12C (some centres undefined) the Potency [7] was “inactive”.

For O=C1C=CC(=O)c2c(O)cccc21, the Potency [7] was “inactive”.

In the case of CC(C)[C@@]1(NC(=O)[C@@H]2C[C@@H]3c4cccc5[nH]cc(c45)C[C@H]3N(C)C2)O[C@@]2(O)C3CCCN3C(=O)[C@H](Cc3ccccc3)N2C1=O (some centres undefined), the Potency [6] is reported as 2.24 µM (active), the Potency [2] is reported as 1.47 µM (active) and the outcome [3] is reported as “inactive”. The activation [4] was 0.125% and the outcome [5] was “inactive”.

For C[C@]12CC[C@H](O)CC1=CCC1C2CC[C@]2(C)C(=O)CC[C@@H]12 (some centres undefined), the Potency [6] was “inactive”, the Potency [1] was “inactive” and the Potency [2] was “inactive”. For the same compound, the outcome [3] was “inactive”, the activation [4] was 0.438% and the outcome [5] was “inactive”. The activity, negative = inhibition [18, 21] was 7.06% and the activity, negative = inhibition [18, 22] was 19%.

In the case of CC(C)C[C@H]1C(=O)N2CCCC2[C@]2(O)O[C@](NC(=O)[C@@H]3C=C4c5cccc6[nH]c(Br)c(c56)C[C@H]4N(C)C3)(C(C)C)C(=O)N12 (some centres undefined), the Potency [6] is reported as 2.51 µM (active) and the Potency [1] is reported as “inactive”.

For C=CCc1ccc2c(c1)OCO2, the Potency [8] was greater than 92 µM, the activity change, negative = cytotoxicity [9] was -3.41% and the Potency [10] was “inactive”. The Potency [19] was “inactive”, the Potency [11] was “inactive” and the Potency [12] was “inactive”. The Potency [13] was “inactive”, the activity change % (negative = inhibition) [15] was -3.5% and the Potency [16] was “inactive”. The max response [17] was -3.48% and the max response [20] was 3.14%.

In the case of O=C(OC1CCN(CCCl)CC1)C(c1ccccc1)c1ccccc1, the Potency [6] is reported as 12.6 µM (active), the Potency [1] is reported as “inactive” and the outcome [3] is reported as “inactive”. For the same compound, the activation [4] was -9.25%, the outcome [5] was “inactive” and the Potency [7] was “inactive”.

For c1ccc(N=Nc2ccccc2)cc1, the Potency [8] was greater than 92 µM, the activity change, negative = cytotoxicity [9] was 1.26% and the Potency [10] was “inactive”. For the same compound, the Potency [19] was “inactive”, the Potency [11] was “inactive” and the Potency [12] was “inactive”. The Potency [13] was “inactive”, the activation [14] was 3.39% and the activity change % (negative = inhibition) [15] was 5.03% and -8.04%. For the same compound, the max response [17] was -0.415% and -1.69% and the max response [20] was -2.25% and 1.3%.

With ClC1=C(Cl)C2(Cl)C3C(Cl)C=CC3C1(Cl)C2(Cl)Cl (centres undefined) the Potency [19] was “inactive”, the Potency [11] was “inactive” and the Potency [12] was “inactive”. The Potency [13] was “inactive”, the activation [14] was 0.68% and the activity change % (negative = inhibition) [15] was -18.9%. The Potency [16] was 26.6 µM (active), the max response [17] was 4.41% and the max response [20] was -2.14%.

With CCOCN(C(=O)CCl)c1c(C)cccc1CC the activity change, negative = cytotoxicity [9] was 4.55%, the Potency [10] was 50.1 µM (active) and the activation [14] was 5.28% and 1.08%. The Potency [16] was “inactive”, the max response [17] was -0.344% and -1.51% and the max response [20] was -4.5% and -5.56%.

In the case of C/C=C/c1ccc2c(c1)OCO2, the Potency [8] is reported as greater than 92 µM, the activity change, negative = cytotoxicity [9] is reported as -2.31% and the Potency [10] is reported as “inactive”. The Potency [19] was “inactive”, the Potency [11] was “inactive” and the Potency [12] was “inactive”. The Potency [13] was “inactive”, the max response [17] was -6.18% and the max response [20] was 0.551%.

Compound C[N+]1([O-])[C@@H]2CC(OC(=O)[C@@H](CO)c3ccccc3)C[C@@H]1[C@H]1O[C@H]12 (some centres undefined) has an activity, negative = inhibition ([18]; at 12.8 µM (top of the series), parasite line A) of -0.201%, an activity, negative = inhibition ([18]; at 12.8 µM (top of the series), parasite line B) of -5.73% and an activity, negative = inhibition [18, 21] of 13.1%. It also gave an activity, negative = inhibition [18, 22] of 10.8%.

With O=S1OCC2C(CO1)C1(Cl)C(Cl)=C(Cl)C2(Cl)C1(Cl)Cl (centres undefined) the Potency [8] was greater than 92 µM, the activity change, negative = cytotoxicity [9] was -80.3% (active) and the Potency [10] was 39.8 µM (active). The Potency [19] was “inactive”, the Potency [11] was “inactive” and the Potency [12] was “inactive”. For the same compound, the activation [14] was 7.98%, the activity change % (negative = inhibition) [15] was -1.54% and the Potency [16] was 66.8 µM (active).

For ClC1=C(Cl)C2(Cl)C3C4C=CC(C4)C3C1(Cl)C2(Cl)Cl (centres undefined), the Potency [8] was greater than 92 µM, the Potency [19] was “inactive” and the Potency [13] was 50.1 µM (active). The activation [14] was 16.6%, the activity change % (negative = inhibition) [15] was -26.2% and the Potency [16] was 42.2 µM (active). For the same compound, the max response [20] was 5.53%.
